Assay outcomes (PubChem)
The list is not random: actives were taken first. Their share in the collection is about 19%.
BCR signal inh: qHTS Assay to Find Inhibitors of Chronic Active B-Cell Receptor Signaling. ABC-DLBCL IkBa-CBG/CBR reporter, luminescence ratio, 4 h. Potency, µM (highest dose often 46.1 µM), without a hit: top-dose activity change, negative = inhibition, most hits filed as inhibitors. 340,000 compounds, 0.05% hits; active = well fitted inhibition curve with a large enough effect in the signal ratio, with a control signal flat, not every such curve was filed as active; inconclusive = small, poorly fitted or top-dose-only effect, or effect the other way, or a change in a side signal; the % refers to the signal ratio;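 also: potency is read from the fitted curve at half-maximal effect; plate controls were basal doxycycline-induced cells for no effect and cells given 10 µM MG132 for full effect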
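Cell line TMD8 (human ABC DLBCL), stably expressing tet-inducible CBG68-IkBa fusion and CBR; IMDM/0.5% FBS; cpd up to 46 uM; dox induction, 4 h, 37C/5% CO2; dual luminescence; green/red ratio; MG132 control.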
TDP1 cell CPT: qHTS for Inhibitors of human tyrosyl-DNA phosphodiesterase 1 (TDP1): qHTS in cells in presence of CPT. chicken DT40 Tdp1-/-;hTDP1 cells + 20 nM CPT, ATP luminescence, 48 h. Potency, µM (series often up to 46.2 µM), inactives show at the top dose activity change, negative = growth inhibition, most hits filed as inhibitors. 420,000 compounds, 12% hits. AID 686979, 2013; also: potency is read from the fitted curve at half-maximal effect; % is scaled to controls: 0 for no effect and ±100 for the full control effect; nearly all actives have a fitted effect of over 55% in size
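Cell growth measured by CellTiter-Glo luminescence after a minimum 48 h, 37 C compound exposure with 20 nM CPT in Tdp1-knockout DT40 cells stably expressing hTDP1, seeded 400/well; qHTS titration format.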
MCF10A rerep: A quantitative high throughput screen for small molecules that induce DNA re-replication in MCF 10a normal breast cells; MCF 10A DNA re-replication, Hoechst nuclear intensity, 48 h; Potency, µM (top dose mostly 46.1 µM), for inactives: at the top dose activity, positive = re-replication, usual class: activators; 350,000 compounds, 2.9% hits; also: potency is read from the fitted curve at half-maximal effect; % of control where 0% means no effect; nearly all actives have a fitted effect of over 50% in size
IL1B secr inh: qHTS for Inhibitors of Inflammasome Signaling: IL-1-beta AlphaLISA Primary Screen; 360,000 compounds, 4.7% hits; activity change, % at 57.5 µM; THP-1 LPS/ATP IL-1B secretion, AlphaLISA, 16 h; stronger effect = lower value; AID 743279, 2014; in the data active = activity change below about -50%; inconclusive = mostly about -30% to -49%; also: % is scaled to controls: 0 for no effect and ±100 for the full control effect
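THP-1 cells pretreated 1 hr with compounds (up to 57.5 uM final), then stimulated with LPS (250 ng/mL final) plus ATP (1.25 mM final); secreted IL-1B measured by AlphaLISA after 16 hr, decreased signal indicating inhibition.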
SW480 rerep: A quantitative high throughput screen for small molecules that induce DNA re-replication in SW480 colon adenocarcinoma cells | SW480 DNA re-replication, Hoechst DNA content imaging, 48 h | Potency, µM (doses to about 46.1 µM), for inactives: at the highest dose re-replication activation, usual class: activators | 340,000 compounds, 1.8% hits; also: potency is read from the fitted curve at half-maximal effect; % of control where 0% means no effect; nearly all actives have a fitted effect of over 55% in size
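First, 250 cells per well were seeded. Next, compound or vehicle (23 nL) was pinned in, plates sat 48 hr at 37 C. Finally Hoechst was added for 40 min before fluorescence scanning.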
TDP1 cell noCPT: qHTS for Inhibitors of human tyrosyl-DNA phosphodiesterase 1 (TDP1): qHTS in cells in absence of CPT. DT40 Tdp1-/- hTDP1 cells, no CPT, ATP luminescence, 48 h. Potency, µM (titrated, usually from 46.2 µM), without a hit: at the top dose activity change, negative = growth inhibition, most hits filed as inhibitors. 420,000 compounds, 15% hits. AID 686978, 2013; also: potency is read from the fitted curve at half-maximal effect; % is scaled to controls: 0 for no effect and ±100 for the full control effect; nearly all actives have a fitted effect of over 55% in size
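Chicken DT40 Tdp1-/- cells complemented with human TDP1, screened without camptothecin (DMSO vehicle only), 400 cells/well. Compounds pin-transferred, cells incubated at 37 °C for at least 48 hr. Growth read as ATP-dependent luminescence (CellTiter-Glo, 30 min at RT).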
* marks the source's active call; other numbers are inactive results; ? = inconclusive; · = not tested or not shown. Unless noted, calls follow the shape of the dose curve; as a rule, active = well fitted curve in the direction sought with a large enough effect; inconclusive = small, poorly fitted or top-dose-only effect, or another doubt; inactive = no such curve, though single readings can be large; an effect the other way counts as inactive or inconclusive.

SMILES | BCR signal inh | TDP1 cell CPT | MCF10A rerep | IL1B secr inh | SW480 rerep | TDP1 cell noCPT
CCOC(=O)c1cnc2c(Cl)cc(Cl)cc2c1Nc1ccccc1OC | · | -7% | · | · | · | -7%
C[C@@H]1C[C@@H](CC(=O)NCC2Cc3cccc(-c4ccncc4)c3O2)NC(=S)N1 (some centres undefined) | · | -24% | · | · | · | -19%
CCn1c(CN2CCN(c3ccc(Cl)cc3)CC2)nc2ccccc21 | 3% | ? | 12% | -13 | -7% | ?
O=C(c1ccc2c(=O)n(CCc3ccccc3)c(=O)[nH]c2c1)N1CCN(c2ccc(Cl)cc2)CC1 | · | 16µM* | · | · | · | 18µM*
CCn1c(=O)c2cc(C(=O)NCC(OC)OC)sc2c2ccccc21 | ? | ? | 10% | -56* | -3% | ?
Cc1ccc(NC(=S)N(CCC(C)C)C(C)c2ccncc2)c(Cl)c1 (centres undefined) | 2% | -30% | -8% | -18 | 1% | ?
O=C(Nc1ccc(Cl)cc1)c1cc(S(=O)(=O)Nc2ccccn2)ccc1Cl | -3% | ? | 9% | 25 | -22% | 16µM*
CNC(=O)c1ccsc1NC(=O)c1ccc2c(c1)CCCC2 | 9% | ? | ? | -55* | 26% | ?
c1ccc(C[n+]2cccc(-c3ccccc3)c2)cc1 | -3% | 8.2µM* | 22% | 39 | -2% | 8.2µM*
CCOC(=O)c1cnc2ccc(OC)cc2c1Nc1ccc2c(c1)OCCO2 | ? | ? | 23% | 25 | 9% | 18µM*
O=C(N/C(=C\c1cccc([N+](=O)[O-])c1)C(=O)N(CCO)CCO)c1ccco1 | -1% | -3% | 2% | -51* | 2% | 1%
CCn1c(SCC(=O)N(C(C)C)C(C)C)nnc1-c1cc2ccccc2cc1O | 6% | 23µM* | 3% | -9 | -15% | 18µM*
O=C(NC1CCCCC1)C(c1ccncc1)N(Cc1ccccc1)C(=O)c1ccc(-c2ccccc2)[nH]1 (centres undefined) | ? | 16µM* | ? | -28 | ? | ?
CCOc1ccccc1CNC(=O)CC(C)n1ccc(C)n1 (centres undefined) | · | 0% | · | · | · | -10%
C=C(C)Cn1c(SCC(=O)c2ccc(Br)cc2)nc2sc3c(c2c1=O)CCCC3 | · | 5% | · | · | · | 0%
CCCCCCCNC(=O)C1(CC2CC(c3ccc(Cl)cc3)=NO2)CCN(C(=O)C2CCCC2)CC1 (centres undefined) | -3% | ? | 8% | 1 | 0% | ?
CCOc1ncccc1C(=O)NCc1ccccc1 | 2% | · | 1% | · | -14% | ·
Cc1ccc(NC(=O)CC2Nc3cccc4cccc(c34)NC2=O)cc1 (centres undefined) | · | ? | · | · | · | 6.5µM*
CCCN1C(=O)C(Cc2nc3ccccc3c(=O)n2-c2ccccc2)c2ccccc21 (centres undefined) | ? | -25% | 25% | 0 | 15% | ?
O=C(Nc1ncccn1)c1ccc([N+](=O)[O-])o1 | -1% | ? | 9.2µM* | -90* | ? | ?
CCOC(=O)N1CCN(C(=O)c2ccc(Oc3ccc([N+](=O)[O-])cc3)cc2)CC1 | 1% | 16µM* | -2% | -11 | 3% | 23µM*
COc1ccc(N2C(=O)c3ccccc3NC(=O)C2C(=O)NCC(C)C)cc1 (centres undefined) | · | 9% | · | -12 | · | 0%
COc1ccccc1-c1cc(C(=O)NC2CCCC2)no1 | ? | 2% | 6% | -29 | -3% | ?
Clc1ccc(Cn2c3c(c4ccccc42)CCc2cc4ccccc4nc2-3)cc1 | · | 0% | · | · | · | -7%
